Measurements published in PubChem BioAssay AID1117283 (Broad Institute, 2014).
Entries with a potency or affinity are not part of this list. Activity calls are given as the source filed them.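 The calls were made as follows: active = fluorescent signal decreased by at least 40%; inconclusive = no clear call, values can overlap the other calls; inactive = the rest, including activity opposite to the expected direction.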

Experiment: fibronectin fibrillogenesis inhibitors in fibroblasts, dose response, AH1F cells, Alexa488-fibronectin fluorescence, cherry-pick, set 2 (AID 1117283);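 also: AH1F fibroblasts given Alexa488-labelled fibronectin at 24 nM final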
Settings: Alexa488-fibronectin deposition fluorescence, overnight; series mostly up to 35 µM; activity change, negative = inhibition: at the top concentration

Structure (SMILES) | activity change, negative = inhibition
CC(C)C(=O)Nc1ccc2c(c1)C(=O)N(C)[C@@H]1CC[C@H](CC(=O)O)O[C@@H]1CO2 | 7.63% (inactive)
CO[C@H]1CN(C)C(=O)c2cc(NC(=O)Nc3ccc(Cl)c(Cl)c3)ccc2OC[C@H](C)NC[C@@H]1C | -8.06% (inactive)
O=C(NCc1ccccc1)c1ccc(-c2cn[nH]c2)c2ccoc12 | 2.33% (inactive)
CO[C@H]1CN(C)C(=O)c2ccc(NC(=O)c3ccc(-c4ccccc4)cc3)cc2OC[C@@H](C)NC[C@@H]1C | -7.14% (inactive)
Nc1nc(-c2cc3c(cc2Cl)OCCO3)cs1 | 11.5% (inactive)
COc1cccc(CNC(=O)CCc2nnc3ccc(NCCCN4CCCC4=O)nn23)c1 | 0.665% (inactive)
COCC(=O)Nc1ccc2c(c1)C(=O)N(C)[C@H]1CC[C@H](CC(=O)NCc3ccccc3Cl)O[C@H]1CO2 | -9.35% (inactive)
N#Cc1ccc(-c2ccc3c(c2)[C@H]2[C@H](CCN2S(=O)(=O)c2cccc(F)c2)[C@@H](CO)N3)cc1 | 8.8% (inactive)
CCCc1cc(C(=O)OC)c(NC(=O)CCC(=O)O)s1 | 8.2% (inactive)
CN1c2ccc(-c3ccccc3)cc2[C@H]2[C@H](CCN2C(=O)CN2CCOCC2)[C@@H]1CO | 6.7% (inactive)
Cc1ccc(S(=O)(=O)N2CC[C@@H]3[C@@H](CO)Nc4ccc(-c5cccc(C(=O)N(C)C)c5)cc4[C@@H]32)cc1 | 1.42% (inactive)
COc1ccc(CN(C2CCCC2)S(=O)(=O)c2ccc(-n3cnnn3)cc2)cc1OC | 1.74% (inactive)
CO[C@@H]1CN(C)C(=O)c2ccc(NC(=O)c3ccc(-c4ccccc4)cc3)cc2OC[C@@H](C)NC[C@H]1C | -2.89% (inactive)
Cc1cc(C)c(S(=O)(=O)Nn2cnnc2)c(C)c1 | -9.22% (inactive)
